Measurements: PubChem BioAssay (NCI)
The panel holds about 83,000 compounds, 20% with a hit somewhere; the sample as a whole holds those more often.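 Percent growth is the endpoint: 0 to 100 indicates growth inhibition (40 means 60% inhibition), 0 means no net growth, and negative values indicate cell death.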 Activity calls are given as the source filed them. The calls were made as follows: active = growth percent below 10; inactive = the rest.

tested on: HL-60(TB) leukemia; assay: NCI-60 one-dose screen, 48 h (100 = growth as untreated, 0 = no growth, -100 = all killed); conditions: 10 µM unless noted

SMILES | growth
CC(O)C(NC(=O)C1CCCN1C(=O)CNC(=O)C1CC(=O)NCC(=O)NC(Cc2c[nH]c3ccccc23)C(=O)NC(Cc2ccc(O)cc2)C(=O)NCC(=O)NC(CO)C(=O)NC(CCC(N)=O)C(=O)NC(Cc2c[nH]c3ccccc23)C(=O)N1)C(=O)NCC(=O)NC(CCC(N)=O)C(=O)NC(CCCNC(=N)N)C(=O)NC(CC(=O)O)C(=O)O (centres undefined) | 99.7% (inactive)
CC1=CC(=O)C2=C(C)CC(OC(=O)CCc3ccccc3)[C@@H]3[C@H](OC(=O)[C@@H]3C)[C@@H]12 (some centres undefined) | 87.9% (inactive)
CC1=C(C)C(=O)C(Nc2ccc3c(c2)OCCO3)=C(Br)C1=O | -44.2% (active)
OCC(Nc1ncnc2ccc(-c3cnc4cnccn34)cc12)c1ccccc1 (centres undefined) | 78.1% (inactive)
CCN(CC)CCOc1ccc(C(=C(C)Cc2ccc(OC)cc2)c2ccc(OCCN(CC)CC)cc2)cc1 | -42.3% (active)
COc1ccc(-c2cnc(NC(=O)CCCCCCNC(=O)C(O)(O)C(F)(F)F)s2)cc1 | 10.5% (inactive)
CC(C)(C)OC(=O)N1CCN(S(=O)(=O)/N=C2\NC(=O)NC2=C(Cl)Cl)CC1 | 40.3% (inactive)
CN(c1ccc(Br)cc1)S(=O)(=O)c1ccc(-c2cnc(C3CC3)o2)cc1 | -25.1% (active)
C#CCNC1CCC(c2csc(C#C)n2)=C1C (centres undefined) | 90.6% (inactive)
O=C(Nc1cc(F)cc2cccnc12)c1cnc(N2CCOCC2)cn1 | 36.9% (inactive)
CNC(=O)c1cc(Oc2ccc3nc(NC(=O)c4ccc(CN5CCCN(C)CC5)c(C(F)(F)F)c4)sc3c2)ccn1 | -65.2% (active)
COc1cc2nc(Cl)nc(Nc3cccc(C4=Nc5c(N)nc(N)nc5NC(c5ccccc5)C4)c3)c2cc1OC (centres undefined) | 66.4% (inactive)
COC(=O)C(C)NS(=O)(=O)/N=C1\NC(=O)NC1=C(Cl)Cl (centres undefined) | 98.7% (inactive)
C[C@@H](Nc1c(C#N)cnc2ccc(-c3cnc(N)nc3)cc12)c1ccccc1 | 8.49% (active)
Cc1csc(/N=C(N)/N=C(\N)c2cccc(Br)c2)n1 | 91.3% (inactive)
CCCCCN1C(=O)/C(=c2\sc3n(c2=O)C2C(NN=3)N(CC)C(=O)N2CC)c2cccc(C)c21 (centres undefined) | 11.9% (inactive)
COc1ccc(Cn2cc3c(c2-c2cc(OC)c(OC)c(OC)c2)CCCc2cnoc2-3)cc1 | -5.47% (active)
Oc1ccc(CSc2nnc(-c3cnccn3)o2)c2cccnc12 | -11.5% (active)
NC(=O)N1N=C(c2cc3ccccc3oc2=O)CC1c1cn(-c2ccccc2)nc1-c1ccc(Cl)cc1 (centres undefined) | 47% (inactive)
Cc1ccc(OCc2occc2C(=O)N2CCOCC2)cc1 | 107% (inactive)

SMILES | growth
C=CC(=O)N1CCC=C(c2cc3c(N[C@H](C)c4ccccc4)ncnc3[nH]2)C1 | 72.4% (inactive)
COc1cc(/C=C/C(=O)c2cc(OC)c(OC)c(OC)c2)ccc1OCc1ccccc1 | -9.27% (active)
COc1ccc(S(=O)(=O)n2cc(C=O)c3ccccc32)c(OC)c1 | 4.32% (active)
O=C(CCCCCCNC(=O)C(O)(O)C(F)(F)F)Nc1ccc(-c2ccccc2)cc1 | 13.1% (inactive)
O=C(Nc1cccc(-c2nc(-c3ccc(NC(=O)c4cccs4)cc3Cl)no2)c1)Nc1ccc(NC(=O)C2CC2)c(C(F)(F)F)c1 | 6.9% (active)
CCCCc1nc2c(N)nc3ccccc3c2n1Cc1cccc(CN)c1 | 11.9% (inactive)
O=C(CCCCCCN1CC(=O)N2[C@@H](C3CC3)c3[nH]c4ccccc4c3C[C@H]2C1=O)NO | 31.8% (inactive)
CC(=O)Nc1cccc(Nc2nc(N[C@@H](C)c3ccccc3)c3ccccc3n2)c1 | -50.7% (active)
Cc1ccc(-c2csc(N/N=C/c3nc4ccccc4n3C3CC3)n2)cc1 | 7.25% (active)
Cn1cc(-c2cc3ncnc(Nc4ccc(NC(=O)Nc5cc(C(C)(C)C)on5)cc4)c3s2)cn1 | 13.6% (inactive)
CCN1CCN(/C(=N\c2sc(-c3ccccc3)nc2-c2ccccc2)c2ccccc2)CC1 | 50.9% (inactive)
COc1ccc(NC2=C(Cl)C(=O)C(C)=C(C)C2=O)cc1 | 37.4% (inactive)
O=S(=O)(NCCCNc1nccc(-c2[nH]c(-c3ccccc3)nc2-c2ccc(F)c(O)c2)n1)c1ccccc1 | 90.6% (inactive)
O=c1[nH]c2cc(Cl)ccc2n1C1CCN(c2ccc3nnc(Cl)n3n2)CC1 | 93.1% (inactive)
O=C(Nc1nonc1-c1ccccc1)c1ccc(C(F)(F)F)cc1 | 79.1% (inactive)
C/C(=N\NC(=O)/C=C/CC(=O)O)c1nnn(-c2ccc([N+](=O)[O-])cc2)c1C | 98% (inactive)
CNC(=O)c1cc(N2CCc3cc(NC(=O)Nc4ccc(N5CCN(C)CC5)c(C(F)(F)F)c4)ccc32)ccn1 | 79% (inactive)
CN1CCN(c2ccc(C(=O)Nc3cccc(-c4cn(-c5ccc(S(N)(=O)=O)cc5)nn4)c3)cc2C(F)(F)F)CC1 | 77% (inactive)
COc1cccc2cc(-c3cc4ccccc4[nH]3)/c(=N\NC(=O)c3ccc(Cl)cc3)oc12 | -11.8% (active)
